# Assay results reported in publication PMC7862700, “An all-to-all approach to the identification of sequence-specific readers for epigenetic DNA modifications on cytosine”.
# Columns and labels:
# Test in all cases: DAPPL (digital affinity profiling via proximity ligation, sequencing); 10 mM Tris-HCl pH 7.5, 50 mM NaCl, 1 mM DTT, 4% glycerol, room temperature, 30 min; GST-TFs on glutathione beads, 16-mer random dsDNA library, 0.1% formaldehyde crosslink after washing; high values mean tight binding
# Details in all cases: protein: recombinant; tags: N-terminal GST; dsDNA, one strand shown
# FEV = biological target: T1, FEV (Homo sapiens, UniProt Q99581 1-238)
# T1 sequence: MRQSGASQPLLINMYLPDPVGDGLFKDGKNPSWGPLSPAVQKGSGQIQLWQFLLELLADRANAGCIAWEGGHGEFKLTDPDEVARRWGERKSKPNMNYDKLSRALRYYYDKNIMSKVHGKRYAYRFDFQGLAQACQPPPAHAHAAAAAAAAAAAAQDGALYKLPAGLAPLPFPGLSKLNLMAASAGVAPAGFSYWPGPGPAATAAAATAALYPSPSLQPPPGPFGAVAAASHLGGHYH
# In short: (§1)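 Sequencing on an Illumina NextSeq500 followed washing, crosslinking with 0.1% formaldehyde, proximity ligation (BsaI/T4 ligase, 1 h, 37 °C) and PCR amplification of pools that had been incubated for 30 min at room temperature with 200 nmole of a random double-stranded 16-mer DNA library in Tris/NaCl/DTT/glycerol buffer. Each pool held DNA-barcoded human transcription factors, expressed in yeast as GST fusions and captured on glutathione beads, plus a tag-only sample. Binding signal is a hexamer's read frequency for a factor divided by its frequency in the tag-only sample.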
# ETV5 = ETV5 (Homo sapiens, UniProt P41161 1-510)
# In short: as §1
# SPIC = biological target: T2, SPIC (Homo sapiens, UniProt Q8N5J4 1-248)
# T2 sequence: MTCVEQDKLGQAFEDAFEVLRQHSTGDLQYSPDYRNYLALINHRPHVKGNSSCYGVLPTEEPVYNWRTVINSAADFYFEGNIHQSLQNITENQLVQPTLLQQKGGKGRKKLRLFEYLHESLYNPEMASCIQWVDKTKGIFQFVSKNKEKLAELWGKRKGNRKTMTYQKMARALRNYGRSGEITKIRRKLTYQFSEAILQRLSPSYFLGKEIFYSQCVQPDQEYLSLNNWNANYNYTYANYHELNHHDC
# In short: as §1
# ELF4 = ELF4 (Homo sapiens, UniProt Q99607 1-663)
# In short: as §1
# ELK4 = biological target: T3, ELK4 (Homo sapiens, UniProt P28324-2 1-405)
# T3 sequence: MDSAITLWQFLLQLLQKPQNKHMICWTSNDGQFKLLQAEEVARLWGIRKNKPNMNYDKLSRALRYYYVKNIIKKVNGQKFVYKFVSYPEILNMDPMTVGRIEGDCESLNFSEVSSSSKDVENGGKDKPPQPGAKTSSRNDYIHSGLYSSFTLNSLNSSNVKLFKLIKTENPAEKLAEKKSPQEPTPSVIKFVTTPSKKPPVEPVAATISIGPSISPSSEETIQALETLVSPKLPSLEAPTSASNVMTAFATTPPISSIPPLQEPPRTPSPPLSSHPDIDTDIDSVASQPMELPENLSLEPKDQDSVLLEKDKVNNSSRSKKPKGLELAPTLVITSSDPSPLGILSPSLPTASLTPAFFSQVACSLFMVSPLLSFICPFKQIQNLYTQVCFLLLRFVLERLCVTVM
# In short: as §1
# ETV2 = biological target: T4, ETV2 (Homo sapiens, UniProt O00321 1-342)
# T4 sequence: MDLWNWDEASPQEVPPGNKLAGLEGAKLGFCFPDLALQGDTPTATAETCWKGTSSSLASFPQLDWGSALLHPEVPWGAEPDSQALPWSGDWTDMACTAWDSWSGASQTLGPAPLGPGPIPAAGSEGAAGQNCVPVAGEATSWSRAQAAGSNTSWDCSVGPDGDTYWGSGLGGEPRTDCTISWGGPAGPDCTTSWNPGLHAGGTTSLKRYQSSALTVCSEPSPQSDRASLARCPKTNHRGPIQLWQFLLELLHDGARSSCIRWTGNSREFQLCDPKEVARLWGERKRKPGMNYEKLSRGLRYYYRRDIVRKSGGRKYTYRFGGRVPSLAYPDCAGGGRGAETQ
# In short: as §1
# ELF3 = biological target: T5, ELF3 (Homo sapiens, UniProt P78545 1-371)
# T5 sequence: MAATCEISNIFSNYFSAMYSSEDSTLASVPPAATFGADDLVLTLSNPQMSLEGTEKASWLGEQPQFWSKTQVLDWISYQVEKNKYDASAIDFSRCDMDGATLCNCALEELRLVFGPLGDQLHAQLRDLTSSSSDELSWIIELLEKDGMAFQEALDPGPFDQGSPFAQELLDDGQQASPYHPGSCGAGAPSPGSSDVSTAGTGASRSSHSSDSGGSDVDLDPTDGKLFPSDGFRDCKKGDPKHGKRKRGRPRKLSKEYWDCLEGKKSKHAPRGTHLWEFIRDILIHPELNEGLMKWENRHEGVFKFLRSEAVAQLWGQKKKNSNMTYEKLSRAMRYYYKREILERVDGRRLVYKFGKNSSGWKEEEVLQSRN
# In short: as §1
# CRX = CRX (Homo sapiens, UniProt O43186 1-299)
# In short: as §1
# ETV1 = ETV1 (Homo sapiens, UniProt P50549 1-477)
# In short: as §1
# ERF = biological target: T6, ERF (Homo sapiens, UniProt P50548 1-548)
# T6 sequence: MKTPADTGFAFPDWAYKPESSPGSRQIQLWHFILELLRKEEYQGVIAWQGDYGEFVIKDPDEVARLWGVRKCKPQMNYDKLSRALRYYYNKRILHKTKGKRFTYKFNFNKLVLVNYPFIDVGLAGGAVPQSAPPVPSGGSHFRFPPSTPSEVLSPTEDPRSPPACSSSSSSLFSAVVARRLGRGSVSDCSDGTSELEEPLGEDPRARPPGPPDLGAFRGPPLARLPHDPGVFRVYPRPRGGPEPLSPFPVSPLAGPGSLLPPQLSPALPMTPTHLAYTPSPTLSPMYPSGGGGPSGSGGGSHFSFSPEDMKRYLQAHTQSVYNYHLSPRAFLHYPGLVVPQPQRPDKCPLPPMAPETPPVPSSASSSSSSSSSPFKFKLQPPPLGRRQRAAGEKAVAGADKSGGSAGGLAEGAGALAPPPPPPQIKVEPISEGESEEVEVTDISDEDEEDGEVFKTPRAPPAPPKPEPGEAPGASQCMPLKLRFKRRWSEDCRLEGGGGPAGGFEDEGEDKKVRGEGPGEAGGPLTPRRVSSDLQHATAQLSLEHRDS
# In short: as §1
# ETV3L = biological target: T7, ETV3L (Homo sapiens, UniProt Q6ZN32 1-361)
# T7 sequence: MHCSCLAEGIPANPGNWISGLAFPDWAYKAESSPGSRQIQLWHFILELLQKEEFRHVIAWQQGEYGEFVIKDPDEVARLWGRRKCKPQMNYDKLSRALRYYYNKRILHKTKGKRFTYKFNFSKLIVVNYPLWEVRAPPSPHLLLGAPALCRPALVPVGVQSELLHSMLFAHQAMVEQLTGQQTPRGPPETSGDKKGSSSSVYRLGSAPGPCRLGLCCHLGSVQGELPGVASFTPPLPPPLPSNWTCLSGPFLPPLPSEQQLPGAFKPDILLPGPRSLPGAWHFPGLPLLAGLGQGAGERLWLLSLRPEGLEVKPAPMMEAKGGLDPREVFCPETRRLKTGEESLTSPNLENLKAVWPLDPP
# In short: as §1
# ETS2 = biological target: T8, ETS2 (Homo sapiens, UniProt P15036 1-469)
# T8 sequence: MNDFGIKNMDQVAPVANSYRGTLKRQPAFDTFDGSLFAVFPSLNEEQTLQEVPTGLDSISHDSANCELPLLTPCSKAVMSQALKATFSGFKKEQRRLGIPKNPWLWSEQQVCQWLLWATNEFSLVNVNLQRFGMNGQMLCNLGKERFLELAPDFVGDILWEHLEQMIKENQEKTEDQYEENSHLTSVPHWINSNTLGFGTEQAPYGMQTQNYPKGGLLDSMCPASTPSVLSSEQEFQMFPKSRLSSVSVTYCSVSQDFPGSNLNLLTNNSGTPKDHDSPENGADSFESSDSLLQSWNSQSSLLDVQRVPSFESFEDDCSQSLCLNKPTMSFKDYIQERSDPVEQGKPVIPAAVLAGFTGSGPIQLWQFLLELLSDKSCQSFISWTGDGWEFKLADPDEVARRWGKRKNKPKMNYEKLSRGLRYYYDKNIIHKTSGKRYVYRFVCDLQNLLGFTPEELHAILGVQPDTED
# In short: as §1
# SPDEF = biological target: T9, SPDEF (Homo sapiens, UniProt O95238 1-335)
# T9 sequence: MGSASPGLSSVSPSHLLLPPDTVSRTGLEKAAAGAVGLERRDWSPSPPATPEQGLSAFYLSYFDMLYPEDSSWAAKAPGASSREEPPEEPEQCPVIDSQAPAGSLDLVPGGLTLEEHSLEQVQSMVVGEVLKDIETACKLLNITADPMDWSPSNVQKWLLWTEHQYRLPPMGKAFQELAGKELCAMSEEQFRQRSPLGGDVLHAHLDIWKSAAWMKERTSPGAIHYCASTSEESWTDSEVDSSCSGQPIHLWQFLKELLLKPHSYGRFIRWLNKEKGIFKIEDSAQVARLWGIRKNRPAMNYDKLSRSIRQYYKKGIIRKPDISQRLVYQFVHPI
# In short: as §1
# ETV7 = biological target: T10, ETV7 (Homo sapiens, UniProt Q9Y603 1-341)
# T10 sequence: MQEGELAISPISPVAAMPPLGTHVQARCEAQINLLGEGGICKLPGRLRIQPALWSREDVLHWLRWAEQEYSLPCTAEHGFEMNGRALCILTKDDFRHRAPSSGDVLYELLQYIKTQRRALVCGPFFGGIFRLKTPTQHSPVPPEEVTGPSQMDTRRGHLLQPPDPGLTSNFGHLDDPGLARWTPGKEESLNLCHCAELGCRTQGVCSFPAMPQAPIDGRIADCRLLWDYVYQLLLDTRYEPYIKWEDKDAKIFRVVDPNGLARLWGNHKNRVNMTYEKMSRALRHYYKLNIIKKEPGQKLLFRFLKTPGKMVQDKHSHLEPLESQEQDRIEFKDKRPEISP
# In short: as §1
# ELF5 = biological target: T11, ELF5 (Homo sapiens, UniProt Q9UKW6-2 1-255)
# T11 sequence: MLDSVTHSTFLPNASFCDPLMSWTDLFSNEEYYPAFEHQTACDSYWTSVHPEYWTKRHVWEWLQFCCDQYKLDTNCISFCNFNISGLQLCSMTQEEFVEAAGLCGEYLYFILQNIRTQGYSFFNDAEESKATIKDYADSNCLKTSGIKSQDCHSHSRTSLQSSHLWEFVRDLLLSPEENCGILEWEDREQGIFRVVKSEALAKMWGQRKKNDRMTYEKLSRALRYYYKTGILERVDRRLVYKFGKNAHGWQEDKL
# In short: as §1
# ETV3 = biological target: T12, ETV3 (Homo sapiens, UniProt P41162-2 1-143)
# T12 sequence: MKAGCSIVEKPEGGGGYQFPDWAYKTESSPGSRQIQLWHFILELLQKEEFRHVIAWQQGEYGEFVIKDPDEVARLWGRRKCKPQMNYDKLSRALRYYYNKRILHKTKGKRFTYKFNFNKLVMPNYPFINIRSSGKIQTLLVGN
# In short: as §1
# ETV6 = ETV6 (Homo sapiens, UniProt P41212 1-452)
# In short: as §1
# Chain of ETV5 (P41161 whole entry): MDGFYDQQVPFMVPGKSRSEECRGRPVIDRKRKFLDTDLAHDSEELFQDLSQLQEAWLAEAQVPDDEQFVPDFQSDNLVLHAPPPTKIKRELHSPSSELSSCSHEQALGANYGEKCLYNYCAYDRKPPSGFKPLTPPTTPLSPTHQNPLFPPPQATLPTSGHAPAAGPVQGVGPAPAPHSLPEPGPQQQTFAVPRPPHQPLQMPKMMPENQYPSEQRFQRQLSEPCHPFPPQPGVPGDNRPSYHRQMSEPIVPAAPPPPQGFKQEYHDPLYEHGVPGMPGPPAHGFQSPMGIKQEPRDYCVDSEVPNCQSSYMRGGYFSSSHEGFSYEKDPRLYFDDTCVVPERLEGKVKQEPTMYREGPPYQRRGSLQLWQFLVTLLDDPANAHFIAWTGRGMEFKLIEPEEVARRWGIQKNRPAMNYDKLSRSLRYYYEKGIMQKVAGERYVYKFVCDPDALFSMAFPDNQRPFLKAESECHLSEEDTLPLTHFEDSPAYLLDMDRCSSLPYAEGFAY
# Chain of ETV1 (P50549 whole entry): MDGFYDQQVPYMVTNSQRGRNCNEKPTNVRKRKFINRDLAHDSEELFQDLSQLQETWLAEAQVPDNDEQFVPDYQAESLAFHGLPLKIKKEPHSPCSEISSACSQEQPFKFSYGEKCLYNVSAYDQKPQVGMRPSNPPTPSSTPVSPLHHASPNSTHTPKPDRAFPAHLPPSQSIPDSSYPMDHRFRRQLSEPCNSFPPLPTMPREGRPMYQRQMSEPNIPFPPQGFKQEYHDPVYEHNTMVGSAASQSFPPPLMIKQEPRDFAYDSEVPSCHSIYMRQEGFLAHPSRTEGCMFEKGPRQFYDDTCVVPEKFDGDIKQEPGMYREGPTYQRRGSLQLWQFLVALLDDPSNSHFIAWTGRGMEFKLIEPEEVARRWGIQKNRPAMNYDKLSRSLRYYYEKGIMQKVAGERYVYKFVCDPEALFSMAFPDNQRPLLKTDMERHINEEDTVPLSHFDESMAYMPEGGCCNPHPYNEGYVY
# Chain of CRX (O43186 whole entry): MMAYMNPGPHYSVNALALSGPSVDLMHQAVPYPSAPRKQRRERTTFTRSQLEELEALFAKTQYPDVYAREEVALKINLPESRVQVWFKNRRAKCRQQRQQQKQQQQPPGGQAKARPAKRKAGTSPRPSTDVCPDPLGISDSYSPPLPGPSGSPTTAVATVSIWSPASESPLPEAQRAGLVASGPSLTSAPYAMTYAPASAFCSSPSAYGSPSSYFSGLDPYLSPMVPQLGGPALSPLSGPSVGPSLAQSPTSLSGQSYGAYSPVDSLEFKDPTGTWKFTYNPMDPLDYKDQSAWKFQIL
# Chain of ELF4 (Q99607 whole entry): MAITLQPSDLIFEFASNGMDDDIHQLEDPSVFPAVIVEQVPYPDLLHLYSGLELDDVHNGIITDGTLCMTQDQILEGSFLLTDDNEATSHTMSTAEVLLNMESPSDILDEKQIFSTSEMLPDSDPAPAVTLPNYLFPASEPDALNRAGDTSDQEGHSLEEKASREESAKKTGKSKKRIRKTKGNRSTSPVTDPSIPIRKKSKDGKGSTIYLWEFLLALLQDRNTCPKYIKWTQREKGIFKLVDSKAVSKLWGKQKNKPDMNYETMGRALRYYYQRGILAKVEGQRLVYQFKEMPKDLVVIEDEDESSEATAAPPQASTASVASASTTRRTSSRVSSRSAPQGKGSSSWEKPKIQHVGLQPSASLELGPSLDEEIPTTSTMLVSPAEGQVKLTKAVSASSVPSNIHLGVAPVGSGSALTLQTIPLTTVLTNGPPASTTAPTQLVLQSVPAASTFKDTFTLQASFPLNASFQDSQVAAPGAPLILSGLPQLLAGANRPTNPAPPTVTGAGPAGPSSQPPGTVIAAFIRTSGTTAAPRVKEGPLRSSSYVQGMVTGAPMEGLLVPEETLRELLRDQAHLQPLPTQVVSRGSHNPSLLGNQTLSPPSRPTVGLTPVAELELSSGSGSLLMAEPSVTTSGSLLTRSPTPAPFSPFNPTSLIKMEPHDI
# Chain of ETV6 (P41212 whole entry): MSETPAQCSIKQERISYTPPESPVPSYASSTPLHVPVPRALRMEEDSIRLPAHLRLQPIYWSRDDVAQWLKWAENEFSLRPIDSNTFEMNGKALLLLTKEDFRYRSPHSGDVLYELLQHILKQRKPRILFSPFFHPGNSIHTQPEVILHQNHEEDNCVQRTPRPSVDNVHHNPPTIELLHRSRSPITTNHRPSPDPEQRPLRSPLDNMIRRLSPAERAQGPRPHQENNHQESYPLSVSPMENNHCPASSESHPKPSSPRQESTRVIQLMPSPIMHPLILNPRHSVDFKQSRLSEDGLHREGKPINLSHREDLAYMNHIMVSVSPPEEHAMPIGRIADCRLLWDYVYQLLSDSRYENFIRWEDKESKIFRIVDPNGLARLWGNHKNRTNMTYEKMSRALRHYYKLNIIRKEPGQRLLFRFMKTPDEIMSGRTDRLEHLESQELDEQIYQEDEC
sequence,measurement,setting,value
CCGCCA,binding signal,FEV,"1.37 fold enrichment (6-mer frequency, TF over GST control)"
same,binding signal,ETV5,"1.21 fold enrichment (6-mer frequency, TF over GST control)"
same,binding signal,SPIC,"1.37 fold enrichment (6-mer frequency, TF over GST control)"
same,binding signal,ELF4,"1.45 fold enrichment (6-mer frequency, TF over GST control)"
same,binding signal,ELK4,"1.44 fold enrichment (6-mer frequency, TF over GST control)"
same,binding signal,ETV2,"1.19 fold enrichment (6-mer frequency, TF over GST control)"
same,binding signal,ELF3,"1.48 fold enrichment (6-mer frequency, TF over GST control)"
same,binding signal,CRX,"1.02 fold enrichment (6-mer frequency, TF over GST control)"
same,binding signal,ETV1,"1.32 fold enrichment (6-mer frequency, TF over GST control)"
same,binding signal,ERF,"1.36 fold enrichment (6-mer frequency, TF over GST control)"
same,binding signal,ETV3L,"1.33 fold enrichment (6-mer frequency, TF over GST control)"
same,binding signal,ETS2,"1.22 fold enrichment (6-mer frequency, TF over GST control)"
same,binding signal,SPDEF,"1.29 fold enrichment (6-mer frequency, TF over GST control)"
same,binding signal,ETV7,"1.26 fold enrichment (6-mer frequency, TF over GST control)"
same,binding signal,ELF5,"1.47 fold enrichment (6-mer frequency, TF over GST control)"
same,binding signal,ETV3,"1.43 fold enrichment (6-mer frequency, TF over GST control)"
same,binding signal,ETV6,"1.26 fold enrichment (6-mer frequency, TF over GST control)"
